Data reported in PubChem BioAssay (NCI).
Compounds without any hit were thinned out: in the full panel of roughly 83,000, 20% have a hit.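 Results are percent growth after 48 hours of single-concentration exposure. 100 means growth as in untreated cells, lower positive values show inhibition; negative values down to -100 show cell death.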 Active and inactive are the calls of the source. Rule for the calls: active = growth percent below 10; inactive = the rest.

What was measured:
Experiment in all cases: NCI-60 one-dose screen, 48 h (100 = growth as untreated, 0 = no growth, -100 = all killed)
Settings in all cases: 10 µM unless noted
SK-MEL-2 melanoma = tested on: SK-MEL-2 melanoma
EKVX NSCLC = tested on: EKVX NSCLC
SN12C renal = tested on: SN12C renal
UO-31 renal = tested on: UO-31 renal
TK-10 renal = tested on: TK-10 renal
ACHN renal = tested on: ACHN renal
CAKI-1 renal = tested on: CAKI-1 renal
CCRF-CEM leukemia = tested on: CCRF-CEM leukemia
MOLT-4 leukemia = tested on: MOLT-4 leukemia
A498 renal = tested on: A498 renal

Measured: growth

CCNCCCn1c2c(c3ccc(Cl)cc3c1=O)C(=O)c1cc(OC)cnc1-2
inactive: SK-MEL-2 melanoma 77.1% | EKVX NSCLC 53.4% | SN12C renal 27.6% | UO-31 renal 10.3% | TK-10 renal 39.9% | CAKI-1 renal 39.9%
active: ACHN renal 8.64% | CCRF-CEM leukemia -37.3% | MOLT-4 leukemia -34%

NC(N)=N/N=C/c1ccc(Cl)cc1
inactive: SK-MEL-2 melanoma 95.9% | EKVX NSCLC 64.2% | SN12C renal 94.9% | UO-31 renal 73.3% | TK-10 renal 84.9% | ACHN renal 91.8% | A498 renal 68.2% | CCRF-CEM leukemia 71% | MOLT-4 leukemia 53.9%

COc1cc(/C=C\c2cc(/C=C\c3ccc(O)c(OC)c3)n(C(=O)Nc3ccc(C(F)(F)F)cc3)n2)ccc1O
inactive: SK-MEL-2 melanoma 84.5% | EKVX NSCLC 61.3% | SN12C renal 36.9% | UO-31 renal 42.9% | TK-10 renal 77.7% | ACHN renal 65.8% | A498 renal 108% | MOLT-4 leukemia 11.1%
active: CCRF-CEM leukemia 3.42%

O=C(O)C(CCc1ccccc1)NCc1ccccc1 (stereo unspecified)
inactive: SK-MEL-2 melanoma 94.9% | EKVX NSCLC 102% | SN12C renal 93% | UO-31 renal 77.8% | TK-10 renal 91% | ACHN renal 95.8% | CAKI-1 renal 100% | A498 renal 86.2% | MOLT-4 leukemia 108%

CC(C)CCC(=O)[C@@H](C)[C@H]1[C@@H](OC2OCC(O)C(O)C2NS(C)(=O)=O)C[C@H]2[C@@H]3CC=C4C[C@@H](O)CC[C@]4(C)[C@H]3CC[C@]12C (stereo partly specified)
inactive: EKVX NSCLC 27.7% | SN12C renal 75.2% | TK-10 renal 26.1% | ACHN renal 42.1%
active: SK-MEL-2 melanoma -36.9% | UO-31 renal -16.1% | A498 renal -58.4% | CCRF-CEM leukemia -8.84% | MOLT-4 leukemia -0.0897%

COc1cc(NCCC2CCCCN2)c2ncccc2c1OC (stereo unspecified)
inactive: SK-MEL-2 melanoma 50.5% | EKVX NSCLC 114% | SN12C renal 81.6% | UO-31 renal 65.3% | TK-10 renal 104% | ACHN renal 82.9% | A498 renal 113% | CCRF-CEM leukemia 47.2% | MOLT-4 leukemia 43%

CCCCCCCCN=C(NCCCCCCCC)SCc1cccc2ccccc12
active: SK-MEL-2 melanoma -89.8% | EKVX NSCLC -66.4% | SN12C renal -88.1% | UO-31 renal -57.2% | TK-10 renal -94.8% | ACHN renal -91.8% | A498 renal -80.4% | CCRF-CEM leukemia -2.17% | MOLT-4 leukemia -11%

Cc1cc(C#Cc2ccc(C(C)(C)C)cc2)ccc1-n1c(/C=C/c2c(Cl)cccc2Cl)nc2ccccc2c1=O
inactive: SK-MEL-2 melanoma 120% | EKVX NSCLC 89.9% | SN12C renal 104% | UO-31 renal 77.2% | TK-10 renal 99.1% | ACHN renal 96.2% | A498 renal 104% | CCRF-CEM leukemia 95.9% | MOLT-4 leukemia 86.9%

C=C1C(=O)O[C@H]2[C@H]1CC/C(COC(=O)NCc1c[nH]c3ccc(OC)cc13)=C\CC[C@@]1(C)O[C@@H]21
active: UO-31 renal -85% | TK-10 renal -40.3% | ACHN renal -10.7% | CCRF-CEM leukemia -7.78% | MOLT-4 leukemia 2.7%
inactive: SK-MEL-2 melanoma 35.9% | EKVX NSCLC 33.9% | SN12C renal 10.9% | A498 renal 94.1%

CC(C)CCSc1nc(-c2ccc(F)cc2)c(C#N)c(N2CCN(C)CC2)n1
inactive: SK-MEL-2 melanoma 77.4% | EKVX NSCLC 87.8% | SN12C renal 88.8% | UO-31 renal 51.3% | TK-10 renal 88.2% | ACHN renal 76.5% | A498 renal 69.7% | CCRF-CEM leukemia 78.9% | MOLT-4 leukemia 72.5%

COc1ccccc1CNCCCN1C(=O)c2ccc3c4c(ccc(c24)C1=O)C(=O)N(CCCOCCCCOCCCN)C3=O
active: SK-MEL-2 melanoma -42.7% | EKVX NSCLC -83.3% | SN12C renal -87.5% | UO-31 renal -21.1% | ACHN renal -62.2% | A498 renal -16.1% | CCRF-CEM leukemia 2.11% | MOLT-4 leukemia -9.44%
inactive: TK-10 renal 28.6%

COc1ccc2[nH]cc(C3(c4c[nH]c5ccc(OC)cc45)C(=O)Nc4ccc(Cl)cc43)c2c1
active: MOLT-4 leukemia 5.75%
inactive: SK-MEL-2 melanoma 90.7% | EKVX NSCLC 43.5% | SN12C renal 91.8% | UO-31 renal 46.3% | TK-10 renal 107% | ACHN renal 76% | A498 renal 73.8% | CCRF-CEM leukemia 15.8%

N/N=C(\C(=N\N)c1ccccc1)c1ccccc1
inactive: SK-MEL-2 melanoma 98.7% | EKVX NSCLC 94% | SN12C renal 88.9% | UO-31 renal 73.6% | TK-10 renal 98.8% | ACHN renal 104% | CAKI-1 renal 99.9% | A498 renal 76.1% | MOLT-4 leukemia 81.2%

COc1ccc2c(c1)N(Cc1ccc(Cl)cc1)CCC2N1CCCC1=O (stereo unspecified)
inactive: SK-MEL-2 melanoma 64.4% | EKVX NSCLC 36.9% | SN12C renal 39.2% | TK-10 renal 55.3% | ACHN renal 53.3% | CAKI-1 renal 40.8% | MOLT-4 leukemia 34.5%
active: UO-31 renal 8.64% | A498 renal -7.14%

CC(=O)Nc1c(Br)cc2c(c1Br)Cc1cc(Br)ccc1-2
inactive: SK-MEL-2 melanoma 99.6% | EKVX NSCLC 55.3% | SN12C renal 83.1% | UO-31 renal 67.3% | TK-10 renal 109% | ACHN renal 60.8% | CAKI-1 renal 81.1% | CCRF-CEM leukemia 66.4% | MOLT-4 leukemia 76.9%

CCC1=CC2CN(C1)Cc1c([nH]c3ccccc13)[C@@](C(=O)OC)(c1cc3c(cc1OC)N(C)[C@H]1[C@@](O)(C(=O)OC)[C@H](OC(C)=O)[C@]4(CC)C=CCN5CC[C@]31[C@@H]54)C2 (stereo partly specified)
active: SK-MEL-2 melanoma 5.95% | A498 renal -14.6% | MOLT-4 leukemia 6.56%
inactive: EKVX NSCLC 68.6% | SN12C renal 36.9% | UO-31 renal 51.5% | TK-10 renal 41.2% | ACHN renal 34.1% | CCRF-CEM leukemia 19.1%

CC[C@H](C)[C@H](N)C(=O)O
inactive: SK-MEL-2 melanoma 109% | EKVX NSCLC 107% | SN12C renal 101% | UO-31 renal 83.9% | TK-10 renal 121% | ACHN renal 103% | CAKI-1 renal 95.6% | A498 renal 91% | MOLT-4 leukemia 116%

COC(=O)c1ccc2c(c1)nc(-c1ccc(Cl)cc1)n2-c1cc(C(C)(C)C)[nH]n1
inactive: SK-MEL-2 melanoma 31.6% | EKVX NSCLC 78.3% | SN12C renal 79.1% | UO-31 renal 41.9% | TK-10 renal 86.6% | ACHN renal 75.4% | A498 renal 21.8% | CCRF-CEM leukemia 45.2% | MOLT-4 leukemia 41.8%

CNCCCn1c2c(c3ccc(Cl)cc3c1=O)C(=O)c1cc(OC)cnc1-2
inactive: SK-MEL-2 melanoma 77.3% | EKVX NSCLC 63.8% | SN12C renal 39.7% | UO-31 renal 33.4% | TK-10 renal 54.2% | ACHN renal 19.8% | A498 renal 20.5%
active: CCRF-CEM leukemia -22.5% | MOLT-4 leukemia -29.9%

O=C1C=CN2C(=O)CC=CC2[C@@H]1O (stereo partly specified)
inactive: SK-MEL-2 melanoma 113% | EKVX NSCLC 121% | SN12C renal 106% | UO-31 renal 78.2% | TK-10 renal 118% | ACHN renal 109% | A498 renal 108% | CCRF-CEM leukemia 96.3% | MOLT-4 leukemia 109%

S=C(Nc1ccc(Cl)cc1)Nc1ccc(Cl)cc1 (tested in a mixture with another compound)
inactive: SN12C renal 11.1% | MOLT-4 leukemia 15.3%
active: SK-MEL-2 melanoma -32.7% | EKVX NSCLC -4.98% | UO-31 renal -5.47% | TK-10 renal 1.45% | ACHN renal 3.54% | CAKI-1 renal -20.3% | A498 renal -8.63%

NC(CCC(=O)NC(CS)C(=O)NCC(=O)O)C(=O)O (stereo unspecified)
inactive: SK-MEL-2 melanoma 100% | EKVX NSCLC 99.8% | SN12C renal 108% | UO-31 renal 85.9% | TK-10 renal 154% | ACHN renal 104% | A498 renal 127% | CCRF-CEM leukemia 121% | MOLT-4 leukemia 102%

O=C(N/N=C/c1ccc([N+](=O)[O-])o1)c1ccc(O)cc1
inactive: SK-MEL-2 melanoma 24.1% | EKVX NSCLC 71.2% | SN12C renal 29.4% | UO-31 renal 84.7% | TK-10 renal 125% | ACHN renal 66.5% | A498 renal 112% | CCRF-CEM leukemia 34.6% | MOLT-4 leukemia 48.4%

CC1=CC(=O)OC1C/C=C(\C)CCC1[C@@]2(C)CCC[C@@](C)(C(=O)O)C2CC[C@@]1(C)O (stereo partly specified)
inactive: SK-MEL-2 melanoma 16.5% | EKVX NSCLC 38.8% | UO-31 renal 32.2% | TK-10 renal 53.6% | ACHN renal 26.1% | CAKI-1 renal 32.9% | A498 renal 52.7% | CCRF-CEM leukemia 70.2% | MOLT-4 leukemia 114%

CC(=O)c1ccc(N2C(=O)c3ccc(Oc4ccccc4)cc3C2=O)cc1
inactive: SK-MEL-2 melanoma 110% | EKVX NSCLC 94.1% | UO-31 renal 92.5% | TK-10 renal 105% | ACHN renal 107% | CAKI-1 renal 101% | A498 renal 91.5% | CCRF-CEM leukemia 134% | MOLT-4 leukemia 115%

CN(C)CCNC(=O)n1cc(-c2ccncc2)c(-c2cc(O)cc(Cl)c2)n1
inactive: SK-MEL-2 melanoma 96.3% | EKVX NSCLC 107% | UO-31 renal 104% | TK-10 renal 92.6% | ACHN renal 80.6% | CAKI-1 renal 109% | A498 renal 82.2% | CCRF-CEM leukemia 88% | MOLT-4 leukemia 86.4%

NNC(=O)CSc1nc2scc(-c3ccccc3)c2c(=O)n1-c1ccccc1
inactive: SK-MEL-2 melanoma 101% | EKVX NSCLC 103% | UO-31 renal 76.2% | TK-10 renal 178% | ACHN renal 103% | CAKI-1 renal 106% | A498 renal 87.4% | CCRF-CEM leukemia 106% | MOLT-4 leukemia 96%

COc1ccc2c(c1)sc1nc(-c3ccccc3)c(-c3cccc4ccccc34)n12
active: A498 renal 0.895%
inactive: SK-MEL-2 melanoma 27.5% | EKVX NSCLC 28.7% | UO-31 renal 47.7% | TK-10 renal 37.9% | ACHN renal 49.1% | CAKI-1 renal 29.3% | CCRF-CEM leukemia 22.3% | MOLT-4 leukemia 27.1%

CCOC(=O)CCN(CCC(=O)OCC)c1ccccc1
inactive: SK-MEL-2 melanoma 96.7% | EKVX NSCLC 115% | UO-31 renal 77.8% | TK-10 renal 101% | ACHN renal 100% | CAKI-1 renal 116% | A498 renal 127% | CCRF-CEM leukemia 61.7% | MOLT-4 leukemia 96.5%
